Experimental data published in PubChem BioAssay.
Active and inactive are the calls of the source.

What was measured:
[1] = small molecules captured by biotinylated probe aFSTL3 – biochemical, small-molecule microarray, fluorescence 635/667, stem cell growth factor project, primary screen (AID 1064); details: higher = more signal;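 note: measures binding of the biotinylated anti-FSTL3 antibody to printed compounds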
[2] = binders from COS7 lysate, DM2A8 probe, primary screen, torsin A project, cell lysate, small-molecule microarray, fluorescence 635/667 (AID 1065); details: higher = more signal, COS7 lysate expressing mutant human TOR1A
[3] = small molecules captured by biotinylated probe aFGF2 – biochemical, small-molecule microarray, fluorescence 635/667, stem cell growth factor project, primary screen (AID 1067); details: higher = more signal;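 note: measures binding of biotinylated aFGF2 protein to printed compounds on slides; z-score merges feature fluorescence and signal-to-noise across triplicate slides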
[4] = small molecules captured by biotinylated probe aFGF10 – biochemical, small-molecule microarray, fluorescence 635/667, stem cell growth factor project, primary screen (AID 1071); details: higher = more signal;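 note: score merges 667 nm spot intensity and signal to noise from triplicate slides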
[5] = target: Neurogenic locus notch homolog protein 2 (Homo sapiens) (UniProt Q04721); assay: small molecules binding Notch2 protein – biochemical, small-molecule microarray, 635 nm fluorescence, stem cell growth factors, primary screen (AID 1073); details: higher = more signal
Chain of Neurogenic locus notch homolog protein 2 (Homo sapiens) (Q04721 whole entry, looked up, canonical isoform): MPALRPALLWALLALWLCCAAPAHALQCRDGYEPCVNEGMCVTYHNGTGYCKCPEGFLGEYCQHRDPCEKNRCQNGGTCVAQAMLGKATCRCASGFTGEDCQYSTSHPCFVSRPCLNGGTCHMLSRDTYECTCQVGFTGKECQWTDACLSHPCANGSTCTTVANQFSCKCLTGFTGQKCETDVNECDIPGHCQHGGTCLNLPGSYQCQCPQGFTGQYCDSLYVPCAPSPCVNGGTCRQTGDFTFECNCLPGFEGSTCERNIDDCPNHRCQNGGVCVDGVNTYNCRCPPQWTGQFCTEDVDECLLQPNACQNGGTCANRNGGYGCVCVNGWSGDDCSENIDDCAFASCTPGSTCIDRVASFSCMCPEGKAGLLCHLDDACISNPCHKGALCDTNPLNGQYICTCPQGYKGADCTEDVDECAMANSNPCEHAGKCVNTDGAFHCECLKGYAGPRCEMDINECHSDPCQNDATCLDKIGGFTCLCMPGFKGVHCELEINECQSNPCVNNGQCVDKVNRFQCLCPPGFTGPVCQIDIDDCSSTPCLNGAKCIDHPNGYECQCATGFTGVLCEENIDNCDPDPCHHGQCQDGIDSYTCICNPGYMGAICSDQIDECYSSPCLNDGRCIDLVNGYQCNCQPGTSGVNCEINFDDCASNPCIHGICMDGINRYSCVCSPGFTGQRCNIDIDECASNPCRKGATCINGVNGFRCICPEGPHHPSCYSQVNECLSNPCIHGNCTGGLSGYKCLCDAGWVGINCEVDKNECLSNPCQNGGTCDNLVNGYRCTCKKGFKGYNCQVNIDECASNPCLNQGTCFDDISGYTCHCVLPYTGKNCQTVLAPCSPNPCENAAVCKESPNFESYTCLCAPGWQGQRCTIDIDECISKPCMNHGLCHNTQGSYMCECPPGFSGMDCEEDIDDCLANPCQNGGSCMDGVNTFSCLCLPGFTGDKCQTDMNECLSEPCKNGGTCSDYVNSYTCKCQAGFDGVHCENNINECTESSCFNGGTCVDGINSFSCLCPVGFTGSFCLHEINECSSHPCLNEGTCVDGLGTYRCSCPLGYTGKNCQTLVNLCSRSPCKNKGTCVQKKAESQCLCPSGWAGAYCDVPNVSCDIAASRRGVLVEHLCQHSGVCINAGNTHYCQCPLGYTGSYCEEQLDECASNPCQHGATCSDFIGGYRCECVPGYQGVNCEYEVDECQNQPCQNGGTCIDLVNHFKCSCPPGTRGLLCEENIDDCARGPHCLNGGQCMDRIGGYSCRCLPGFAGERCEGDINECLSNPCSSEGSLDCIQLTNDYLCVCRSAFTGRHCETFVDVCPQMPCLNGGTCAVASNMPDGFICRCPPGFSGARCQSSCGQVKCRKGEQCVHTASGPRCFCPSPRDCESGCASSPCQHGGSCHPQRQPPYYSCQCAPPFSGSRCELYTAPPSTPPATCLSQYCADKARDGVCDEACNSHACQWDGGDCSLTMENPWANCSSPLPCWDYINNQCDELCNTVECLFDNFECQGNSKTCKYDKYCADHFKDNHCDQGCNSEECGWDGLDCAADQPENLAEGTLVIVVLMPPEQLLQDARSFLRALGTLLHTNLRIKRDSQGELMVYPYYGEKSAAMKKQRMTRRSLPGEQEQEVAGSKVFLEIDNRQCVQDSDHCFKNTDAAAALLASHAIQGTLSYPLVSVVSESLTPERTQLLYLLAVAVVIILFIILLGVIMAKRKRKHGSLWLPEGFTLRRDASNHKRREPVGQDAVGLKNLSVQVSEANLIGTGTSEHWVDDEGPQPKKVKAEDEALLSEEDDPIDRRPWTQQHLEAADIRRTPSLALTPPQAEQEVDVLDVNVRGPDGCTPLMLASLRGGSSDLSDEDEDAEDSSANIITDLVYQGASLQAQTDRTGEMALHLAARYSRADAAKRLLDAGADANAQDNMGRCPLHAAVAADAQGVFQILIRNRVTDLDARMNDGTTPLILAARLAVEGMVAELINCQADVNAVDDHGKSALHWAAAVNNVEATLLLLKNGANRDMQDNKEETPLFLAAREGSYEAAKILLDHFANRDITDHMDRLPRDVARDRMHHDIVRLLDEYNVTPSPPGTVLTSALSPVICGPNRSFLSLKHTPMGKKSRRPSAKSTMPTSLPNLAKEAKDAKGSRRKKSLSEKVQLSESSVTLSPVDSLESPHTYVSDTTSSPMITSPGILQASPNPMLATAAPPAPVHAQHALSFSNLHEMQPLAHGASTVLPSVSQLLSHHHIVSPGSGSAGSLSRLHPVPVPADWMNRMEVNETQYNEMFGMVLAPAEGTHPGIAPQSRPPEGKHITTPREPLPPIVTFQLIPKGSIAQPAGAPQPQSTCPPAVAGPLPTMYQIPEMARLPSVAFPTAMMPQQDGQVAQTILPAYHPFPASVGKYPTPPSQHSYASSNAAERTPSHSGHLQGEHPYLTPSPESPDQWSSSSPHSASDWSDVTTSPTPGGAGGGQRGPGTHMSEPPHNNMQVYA

[6] = target: Pro-neuregulin-1, membrane-bound isoform (Homo sapiens) (UniProt Q02297); assay: small molecules binding neuregulin-1 protein – biochemical, small-molecule microarray, fluorescence 635/667, psychiatric disease protein project, primary screen (AID 1075); details: NRG1 binding, 635 nm fluorescence, higher = more signal;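 note: score combines 667 nm spot fluorescence with signal to noise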
Chain of Pro-neuregulin-1, membrane-bound isoform (Homo sapiens) (Q02297 whole entry, looked up, the tested form may be a part, canonical isoform): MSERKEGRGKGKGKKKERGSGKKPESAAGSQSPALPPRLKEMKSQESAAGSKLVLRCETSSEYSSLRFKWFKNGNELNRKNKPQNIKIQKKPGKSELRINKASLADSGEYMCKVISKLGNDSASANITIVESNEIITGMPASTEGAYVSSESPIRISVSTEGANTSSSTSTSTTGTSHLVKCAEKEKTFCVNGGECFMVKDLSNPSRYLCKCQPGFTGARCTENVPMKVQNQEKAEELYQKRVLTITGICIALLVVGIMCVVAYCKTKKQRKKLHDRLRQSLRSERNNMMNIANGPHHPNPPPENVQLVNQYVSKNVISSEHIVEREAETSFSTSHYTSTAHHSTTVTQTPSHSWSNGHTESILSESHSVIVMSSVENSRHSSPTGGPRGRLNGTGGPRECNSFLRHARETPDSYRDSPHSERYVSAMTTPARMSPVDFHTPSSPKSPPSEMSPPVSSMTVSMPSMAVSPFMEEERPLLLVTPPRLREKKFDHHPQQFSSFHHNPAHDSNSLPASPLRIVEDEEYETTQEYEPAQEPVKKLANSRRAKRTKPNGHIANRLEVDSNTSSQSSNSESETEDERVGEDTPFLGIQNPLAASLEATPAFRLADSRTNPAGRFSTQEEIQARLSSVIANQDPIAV

[7] = test system: Neuregulin-1 EGF-like domain; assay: small molecules binding NRG1 EGF domain – biochemical, small-molecule microarray, 635 nm fluorescence, primary screen (AID 1081); details: higher = more signal;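 note: binding of the protein to compounds printed on small-molecule microarray slides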
[8] = FRG1 expression reporter modulators in myotubes – cell-based, C2C12 myotubes, firefly/Renilla luciferase, luminescence, FRG1 inhibition for FSHD, primary screen (AID 1084); details: FRG1 promoter luciferase, higher = more signal, called active from +8 up or from −8 down
[9] = small molecules captured by biotinylated probe aFST – biochemical, small-molecule microarray, fluorescence 635/667, stem cell growth factor project, primary screen (AID 1086); details: higher = more signal;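 note: score merges 667 nm fluorescence with signal-to-noise of each printed compound spot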
[10] = binders of probe aHhip on microarray, primary screen, stem cell growth factor project, biochemical, small-molecule microarray, fluorescence 635/667 (AID 1087); details: higher = more signal;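 note: score merges spot fluorescence at 667nm with spot signal to noise ratio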
[11] = test system: PRMT1 (protein arginine N-methyltransferase 1); assay: small molecules binding arginine methyltransferase PRMT1 – biochemical, small-molecule microarray, 635 nm fluorescence, primary screen (AID 1088); details: higher = more signal;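 note: binding of Prmt1 protein to compounds spotted on small-molecule microarray slides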
[12] = growth effects on S. cerevisiae YJM789 – YJM789 clinical isolate, OD600, 24 h, basal, primary screen (AID 1089); details: higher = more signal, called active from +8 up or from −8 down;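 note: growth of clinical yeast isolate S. cerevisiae YJM 789 seeded 1000 cells per well; test concentration not given here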
[13] = S. pombe growth modifiers, basal conditions – strain 972, OD600, 24 h, no modulator, primary screen (AID 1090);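 note: basal condition with compound alone and no growth modifier present; test concentration not given here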; details: S. pombe 972 growth, higher = more signal, called active from +8 up or from −8 down
[14] = budding yeast growth modifiers under rapamycin – strain BY4716, OD600, 96 h, primary screen (AID 1091); note: test concentration not given here; details: S. cerevisiae BY4716 + rapamycin, higher = more signal, called active from +8 up or from −8 down
[15] = target: Torsin-1A-interacting protein 2 (Homo sapiens) (UniProt Q8NFQ8); assay: small molecules binding lysate-expressed LULL1 – cell lysate, human LULL1 lysate, 635/667 nm fluorescence, primary screen (AID 1092); details: small-molecule microarray, hLULL1 lysate binding, 635 nm fluorescence; higher = more signal;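 note: probe is lysate of COS7 cells overexpressing human LULL1; score merges per-feature 667 nm fluorescence with signal-to-noise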
Chain of Torsin-1A-interacting protein 2 (Homo sapiens) (Q8NFQ8 whole entry, looked up): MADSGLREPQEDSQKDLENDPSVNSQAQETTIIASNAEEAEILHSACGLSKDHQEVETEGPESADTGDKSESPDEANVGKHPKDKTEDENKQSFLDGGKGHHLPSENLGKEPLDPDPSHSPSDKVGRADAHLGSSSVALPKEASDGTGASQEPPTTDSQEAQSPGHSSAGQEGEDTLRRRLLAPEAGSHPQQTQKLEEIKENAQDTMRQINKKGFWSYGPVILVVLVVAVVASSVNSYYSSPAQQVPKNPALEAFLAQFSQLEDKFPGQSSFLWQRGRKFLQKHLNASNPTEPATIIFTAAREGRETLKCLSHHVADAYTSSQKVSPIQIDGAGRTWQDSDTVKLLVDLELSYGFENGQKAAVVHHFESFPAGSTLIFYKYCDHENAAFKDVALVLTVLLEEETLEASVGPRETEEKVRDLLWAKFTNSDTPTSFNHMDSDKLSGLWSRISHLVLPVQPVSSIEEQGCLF

[16] = optical density change of DRC41 E. coli – strain DRC41, OD650, 24 h, E. coli filamentation project, primary screen (AID 1093);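 note: MC1000 strain lacking acrAB efflux and sulA so SOS filamentation is blocked; test concentration not given here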; details: E. coli DRC41 growth, higher = more signal, called active from +8 up or from −8 down
[17] = probe aLefty2 binding to arrayed compounds – biochemical, biotinylated probe, 635/667 nm fluorescence, primary screen (AID 1094); details: small-molecule microarray, higher = more signal;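 note: score merges spot fluorescence near 667 nm with spot signal-to-noise ratio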
[18] = test system: Noggin (protein binding on small-molecule microarray); assay: small molecules binding Noggin protein – biochemical, 635/667 nm fluorescence, primary screen (AID 1095); details: 635 nm fluorescence, higher = more signal;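 note: score merges 667 nm feature fluorescence with signal to noise over triplicate slides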
[19] = target: Neurogenic locus notch homolog protein 3 (Homo sapiens) (UniProt Q9UM47); assay: small molecules binding NOTCH3 protein – biochemical, 635/667 nm fluorescence, primary screen (AID 1096); details: small-molecule microarray, 635 nm fluorescence, higher = more signal
[20] = probe aEGFR binding to arrayed compounds – biochemical, biotinylated probe, 635/667 nm fluorescence, primary screen (AID 1097); details: small-molecule microarray, higher = more signal;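 note: probe is a biotinylated anti-EGFR antibody binding compounds printed on slides; score combines fluorescence near 667 nm and signal to noise of each spot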

Compound | composite z-score [1] | composite z-score [2] | composite z-score [3] | composite z-score [4] | composite z-score [5] | composite z-score [6] | composite z-score [7] | z-score [8] | composite z-score [9] | composite z-score [10] | composite z-score [11] | z-score [12] | z-score [13] | z-score [14] | composite z-score [15] | z-score [16] | composite z-score [17] | composite z-score [18] | composite z-score [19] | composite z-score [20]
CCOc1cc(C(O)C2C=CC3C(=O)N(c4ccccc4)C(=O)C3N2Nc2ccc(C#N)cc2)ccc1O (stereo not given) | -0.17 | -0.223 | 0.0024 | 0.11 | 1.27 | 1 | 0.836 | 0.163 (inactive) | 0.0472 | 0.0139 | 0.0034 | 0.453 (inactive) | 1.15 (inactive) | 0.726 (inactive) | 3.3 | -0.715 (inactive) | 0.121 | -0.167 | -0.0195 | -0.133
CN1C(=O)C2C=CC(C(O)c3ccc(F)cc3)N(Nc3ccccc3)C2C1=O (stereo not given) | -0.12 | -0.286 | -0.0222 | 0.208 | 1.24 | 1.35 | 1.34 | -0.604 (inactive) | 0.862 | -0.215 | 0.225 | 0.397 (inactive) | 1.08 (inactive) | 1.97 (inactive) | 3.69 | -1.2 (inactive) | 0.085 | 0.447 | 1.02 | 0.0034
Cc1cc(C)c(C(O)C2C=CC3C(=O)N(c4ccccc4)C(=O)C3N2Nc2ccc(C(C)C)cc2)c(C)c1 (stereo not given) | 0.224 | 0.243 | 0.172 | 0.941 | 1.66 | 1.91 | 1.25 | 1.44 (inactive) | 1.37 | 0.128 | 1.57 | 1.14 (inactive) | 0.863 (inactive) | 1.26 (inactive) | 3.42 | -1.87 (inactive) | 0.255 | -0.163 | 1.03 | -0.0172
COc1cc2c(cc1O)C(C)N(Cc1ccc([N+](=O)[O-])o1)CC2 (stereo not given) | 0.182 | 0.731 | -0.0138 | 1.15 | 1.3 | 1.53 | 1.08 | 0.11 (inactive) | 0.401 | 0.28 | 1.56 | -0.337 (inactive) | -3.24 (inactive) | -1.57 (inactive) | 1.74 | -0.741 (inactive) | 0.136 | 0.142 | 1.07 | 0.174
CCOC(=O)C[C@H]1[C@H](OC(=O)c2cc3ccccc3oc2=O)[C@@H](NC(=O)c2ccc(-c3ccccc3)cc2)c2cc(OCCCO)ccc2N1C(=O)c1ccccc1 | -0.561 | 1.07 | 0.0407 | 0.731 | 1.36 | 0.687 | 1.31 | 0.335 (inactive) | 0.497 | 0.102 | 1.02 | 0.11 (inactive) | -1.64 (inactive) | 0.117 (inactive) | 1.21 | 1.56 (inactive) | -0.0367 | 1.68 | 1.09 | 0.0526
[N-]=[N+]=Nc1ccccc1C[C@]1(C(N)=O)N=C(c2ccc(OCCCO)cc2)O[C@H]1c1ccccc1N=[N+]=[N-] | 0.12 | 0.902 | 0.0598 | 1.05 | 1.23 | 1.42 | 1.21 | -1.08 (inactive) | 0.359 | -0.0237 | 1.55 | -0.376 (inactive) | -1.28 (inactive) | -0.686 (inactive) | 2.89 | -0.436 (inactive) | 0.546 | -0.306 | 0.877 | 0.701
COC(=O)c1c2oc(c1C(=O)OC)C(=O)N(C)Cc1cn(nn1)C[C@H](Cc1ccccc1)NC(=O)N[C@H](CO)CC2 | -0.239 | -0.705 | -0.174 | -0.248 | -0.867 | -0.638 | -0.717 | -0.161 (inactive) | -0.276 | 0.0854 | -0.929 | 1.23 (inactive) | 0.914 (inactive) | 0.556 (inactive) | -0.609 | -0.666 (inactive) | -0.174 | -0.244 | 0.15 | -0.154
COCCCNC(=O)[C@@]1(Cc2ccccc2CN=[N+]=[N-])N=C(c2ccc(OCCCO)cc2)O[C@H]1c1ccccc1 | -0.102 | 2.1 | 0.0693 | 0.891 | 0.932 | 1.72 | 1.2 | -2.01 (inactive) | 1.82 | 0.28 | 1.54 | 1.06 (inactive) | 1.04 (inactive) | 11.6 (active) | 3.26 | 0.261 (inactive) | 0.0235 | 1.13 | 1.12 | -0.0267
COCCCNC(=O)[C@@]1(Cc2ccccc2N=[N+]=[N-])COC(c2ccc(OCCCO)cc2)=N1 | 0.846 | 0.0792 | 0.146 | 0.805 | 1 | 1.54 | 1.27 | 0.554 (inactive) | 0.734 | -0.274 | 1.43 | -0.0885 (inactive) | -1.52 (inactive) | 0.0734 (inactive) | 3.13 | 1.39 (inactive) | 0.219 | 0.0137 | 0.0417 | 0.507
COC(=O)c1c2oc(c1C(=O)OC)C(=O)N(Cc1ccccc1)Cc1cn(nn1)C[C@H](Cc1ccccc1)NC(=O)N[C@H](CO)CC2 | -0.462 | -0.277 | -0.105 | 0.138 | -0.0194 | 0.229 | 1.1 | -0.736 (inactive) | 0.0118 | 0.0092 | 0.707 | -3.16 (inactive) | -1.15 (inactive) | 0.0108 (inactive) | 1.69 | 0.101 (inactive) | -0.256 | 0.698 | 0.43 | -0.11
CC(C)C(=C=CC[C@H](O)c1ccc(OCCO)cc1)C[C@H](O)c1ccccn1 | -0.331 | -0.0844 | -0.129 | 0.679 | -0.0686 | 0.243 | 1.28 | -0.0915 (inactive) | -0.249 | -0.0618 | 1.52 | 0.758 (inactive) | -1.29 (inactive) | -0.132 (inactive) | 1.18 | 0.714 (inactive) | -0.142 | 1.28 | 0.481 | -0.146
